From the supplement of paper PMC10849652
Of roughly 8,800 targets only a part is listed; those with a hit were picked by preference. About 0.5% of all pairs of compound and target were hits. Values without a mark were called inactive.

Legend:
Experiment in all cases: log2 fold change, soluble protein after heating vs DMSO (PISA); higher = thermal stabilisation; K562 lysate, 10 uM; active = over 0.2 and 3.5 SD of the protein, either way, in both replicates (recomputed)
[1] = compound: C[C@H](C1=CC=C(C=C1)C(=O)NC2=C3C=CNC3=NC=C2)N
Method in brief: (§1)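 A 30 min treatment with 10 μM compound was applied to crude K562 extract at 1 mg/mL protein in PBS pH 7.4 with 1 mM MgCl2. Heating for 3 min spanned 48°C-58°C, after which aliquots were pooled, adjusted to 0.5% NP-40 at 4°C and spun at 21,000xg for 90 min. TMTpro 16plex LC-MS/MS of the supernatant, with channel sums equalised, gave values recorded as log-two fold change in thermal stability against solvent controls, from duplicates.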

[2] = compound: C[C@H](Nc1ncnc2nc[nH]c12)c1cc2cccc(Cl)c2c(=O)n1-c1ccccc1 [duvelisib]
Method in brief: as §1

[3] = compound: Cc1cc(Nc2cc(CN3CCOCC3)c3nc(C)c(Cc4ccc(Cl)cc4F)n3n2)n[nH]1 [gandotinib]
Method in brief: as §1

[4] = compound: Cc1cccc(CC(=O)N2CCc3c2ccc(-c2cn(C)c4ncnc(N)c24)c3F)n1
Method in brief: as §1

[5] = compound: Cc1nc(Nc2ncc(C(=O)Nc3c(C)cccc3Cl)s2)cc(N2CCN(CCO)CC2)n1 [dasatinib]
Method in brief: as §1

[6] = compound: Cn1cc(-c2ccc3c(c2)CCN3C(=O)Cc2cccc(C(F)(F)F)c2)c2c(N)ncnc21
Method in brief: as §1

[7] = compound: C[C@@H](Oc1cc(-c2cnn(C3CCNCC3)c2)cnc1N)c1c(Cl)ccc(F)c1Cl [crizotinib]
Method in brief: as §1

[8] = compound: Cc1ccc(-n2nc(C(C)(C)C)cc2NC(=O)Nc2ccc(OCCN3CCOCC3)c3ccccc23)cc1 [doramapimod]
Method in brief: as §1

[9] = compound: Cn1cc(CNCC2CCN(c3ncc(C(=O)NO)cn3)CC2)c2ccccc21 [quisinostat]
Method in brief: as §1

[10] = compound: NC(=O)Nc1cc(-c2cccc(F)c2)sc1C(=O)N[C@H]1CCCNC1
Method in brief: as §1

[11] = compound: NC1(c2ccc(-c3nc4ccn5c(=O)[nH]nc5c4cc3-c3ccccc3)cc2)CCC1
Method in brief: as §1

[12] = compound: CS(=O)(=O)CCNCc1ccc(-c2ccc3ncnc(Nc4ccc(OCc5cccc(F)c5)c(Cl)c4)c3c2)o1 [lapatinib]
Method in brief: as §1

[13] = compound: Cc1cc(Nc2cc(N3CCN(C)CC3)nc(Sc3ccc(NC(=O)C4CC4)cc3)n2)n[nH]1 [tozasertib]
Method in brief: as §1

[14] = compound: Cc1cn(-c2cc(NC(=O)c3ccc(C)c(Nc4nccc(-c5cccnc5)n4)c3)cc(C(F)(F)F)c2)cn1 [nilotinib]
Method in brief: as §1

[15] = compound: Cc1nc(Nc2n[nH]c3c2CN(C(=O)N[C@H](CN(C)C)c2ccccc2)C3(C)C)c2sccc2n1
Method in brief: as §1

[16] = compound: Cc1ncc(-c2ccnc(Nc3ccc(S(C)(=O)=O)cc3)n2)n1C(C)C
Method in brief: as §1

[17] = compound: Cn1cncc1[C@@](N)(c1ccc(Cl)cc1)c1ccc2c(c1)c(-c1cccc(Cl)c1)cc(=O)n2C [tipifarnib]
Method in brief: as §1

[18] = compound: NC(=O)c1cnc(N[C@@H]2CCCC[C@@H]2N)nc1Nc1cccc(-n2nccn2)c1
Method in brief: as §1

[19] = compound: CS(=O)(=O)N1CCN(Cc2cc3nc(-c4cccc5[nH]ncc45)nc(N4CCOCC4)c3s2)CC1 [pictilisib]
Method in brief: as §1

[20] = compound: Cc1ccc(NC(=O)c2ccc(CN3CC[C@H](N(C)C)C3)c(C(F)(F)F)c2)cc1Nc1nccc(-c2cncnc2)n1 [bafetinib]
Method in brief: as §1

UniProt Q9Y2X9, sequence (Q9Y2X9 whole entry, looked up): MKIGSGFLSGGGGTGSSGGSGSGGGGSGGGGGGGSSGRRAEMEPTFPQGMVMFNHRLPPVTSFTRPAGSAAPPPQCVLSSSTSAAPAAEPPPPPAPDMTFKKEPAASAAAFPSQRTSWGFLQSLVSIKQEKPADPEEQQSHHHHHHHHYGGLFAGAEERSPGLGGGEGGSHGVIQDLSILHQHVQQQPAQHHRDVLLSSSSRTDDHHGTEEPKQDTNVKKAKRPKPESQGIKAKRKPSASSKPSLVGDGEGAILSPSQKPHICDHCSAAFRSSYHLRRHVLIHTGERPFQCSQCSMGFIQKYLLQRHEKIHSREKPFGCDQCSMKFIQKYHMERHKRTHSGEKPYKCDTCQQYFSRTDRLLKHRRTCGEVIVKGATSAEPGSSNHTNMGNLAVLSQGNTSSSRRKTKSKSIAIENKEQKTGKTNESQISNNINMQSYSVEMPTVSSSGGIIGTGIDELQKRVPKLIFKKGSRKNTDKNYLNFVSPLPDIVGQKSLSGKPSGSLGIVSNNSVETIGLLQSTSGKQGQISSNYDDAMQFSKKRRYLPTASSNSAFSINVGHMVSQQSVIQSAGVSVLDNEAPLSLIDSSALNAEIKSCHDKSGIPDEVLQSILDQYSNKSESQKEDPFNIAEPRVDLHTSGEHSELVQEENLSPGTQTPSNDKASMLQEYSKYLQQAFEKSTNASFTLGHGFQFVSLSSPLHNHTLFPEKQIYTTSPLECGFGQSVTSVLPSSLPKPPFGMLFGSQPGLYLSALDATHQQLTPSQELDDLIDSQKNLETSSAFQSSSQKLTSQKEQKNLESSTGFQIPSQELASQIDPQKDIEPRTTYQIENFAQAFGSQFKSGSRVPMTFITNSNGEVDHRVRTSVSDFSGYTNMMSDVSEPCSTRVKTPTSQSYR
UniProt P46939, sequence (P46939 whole entry, looked up): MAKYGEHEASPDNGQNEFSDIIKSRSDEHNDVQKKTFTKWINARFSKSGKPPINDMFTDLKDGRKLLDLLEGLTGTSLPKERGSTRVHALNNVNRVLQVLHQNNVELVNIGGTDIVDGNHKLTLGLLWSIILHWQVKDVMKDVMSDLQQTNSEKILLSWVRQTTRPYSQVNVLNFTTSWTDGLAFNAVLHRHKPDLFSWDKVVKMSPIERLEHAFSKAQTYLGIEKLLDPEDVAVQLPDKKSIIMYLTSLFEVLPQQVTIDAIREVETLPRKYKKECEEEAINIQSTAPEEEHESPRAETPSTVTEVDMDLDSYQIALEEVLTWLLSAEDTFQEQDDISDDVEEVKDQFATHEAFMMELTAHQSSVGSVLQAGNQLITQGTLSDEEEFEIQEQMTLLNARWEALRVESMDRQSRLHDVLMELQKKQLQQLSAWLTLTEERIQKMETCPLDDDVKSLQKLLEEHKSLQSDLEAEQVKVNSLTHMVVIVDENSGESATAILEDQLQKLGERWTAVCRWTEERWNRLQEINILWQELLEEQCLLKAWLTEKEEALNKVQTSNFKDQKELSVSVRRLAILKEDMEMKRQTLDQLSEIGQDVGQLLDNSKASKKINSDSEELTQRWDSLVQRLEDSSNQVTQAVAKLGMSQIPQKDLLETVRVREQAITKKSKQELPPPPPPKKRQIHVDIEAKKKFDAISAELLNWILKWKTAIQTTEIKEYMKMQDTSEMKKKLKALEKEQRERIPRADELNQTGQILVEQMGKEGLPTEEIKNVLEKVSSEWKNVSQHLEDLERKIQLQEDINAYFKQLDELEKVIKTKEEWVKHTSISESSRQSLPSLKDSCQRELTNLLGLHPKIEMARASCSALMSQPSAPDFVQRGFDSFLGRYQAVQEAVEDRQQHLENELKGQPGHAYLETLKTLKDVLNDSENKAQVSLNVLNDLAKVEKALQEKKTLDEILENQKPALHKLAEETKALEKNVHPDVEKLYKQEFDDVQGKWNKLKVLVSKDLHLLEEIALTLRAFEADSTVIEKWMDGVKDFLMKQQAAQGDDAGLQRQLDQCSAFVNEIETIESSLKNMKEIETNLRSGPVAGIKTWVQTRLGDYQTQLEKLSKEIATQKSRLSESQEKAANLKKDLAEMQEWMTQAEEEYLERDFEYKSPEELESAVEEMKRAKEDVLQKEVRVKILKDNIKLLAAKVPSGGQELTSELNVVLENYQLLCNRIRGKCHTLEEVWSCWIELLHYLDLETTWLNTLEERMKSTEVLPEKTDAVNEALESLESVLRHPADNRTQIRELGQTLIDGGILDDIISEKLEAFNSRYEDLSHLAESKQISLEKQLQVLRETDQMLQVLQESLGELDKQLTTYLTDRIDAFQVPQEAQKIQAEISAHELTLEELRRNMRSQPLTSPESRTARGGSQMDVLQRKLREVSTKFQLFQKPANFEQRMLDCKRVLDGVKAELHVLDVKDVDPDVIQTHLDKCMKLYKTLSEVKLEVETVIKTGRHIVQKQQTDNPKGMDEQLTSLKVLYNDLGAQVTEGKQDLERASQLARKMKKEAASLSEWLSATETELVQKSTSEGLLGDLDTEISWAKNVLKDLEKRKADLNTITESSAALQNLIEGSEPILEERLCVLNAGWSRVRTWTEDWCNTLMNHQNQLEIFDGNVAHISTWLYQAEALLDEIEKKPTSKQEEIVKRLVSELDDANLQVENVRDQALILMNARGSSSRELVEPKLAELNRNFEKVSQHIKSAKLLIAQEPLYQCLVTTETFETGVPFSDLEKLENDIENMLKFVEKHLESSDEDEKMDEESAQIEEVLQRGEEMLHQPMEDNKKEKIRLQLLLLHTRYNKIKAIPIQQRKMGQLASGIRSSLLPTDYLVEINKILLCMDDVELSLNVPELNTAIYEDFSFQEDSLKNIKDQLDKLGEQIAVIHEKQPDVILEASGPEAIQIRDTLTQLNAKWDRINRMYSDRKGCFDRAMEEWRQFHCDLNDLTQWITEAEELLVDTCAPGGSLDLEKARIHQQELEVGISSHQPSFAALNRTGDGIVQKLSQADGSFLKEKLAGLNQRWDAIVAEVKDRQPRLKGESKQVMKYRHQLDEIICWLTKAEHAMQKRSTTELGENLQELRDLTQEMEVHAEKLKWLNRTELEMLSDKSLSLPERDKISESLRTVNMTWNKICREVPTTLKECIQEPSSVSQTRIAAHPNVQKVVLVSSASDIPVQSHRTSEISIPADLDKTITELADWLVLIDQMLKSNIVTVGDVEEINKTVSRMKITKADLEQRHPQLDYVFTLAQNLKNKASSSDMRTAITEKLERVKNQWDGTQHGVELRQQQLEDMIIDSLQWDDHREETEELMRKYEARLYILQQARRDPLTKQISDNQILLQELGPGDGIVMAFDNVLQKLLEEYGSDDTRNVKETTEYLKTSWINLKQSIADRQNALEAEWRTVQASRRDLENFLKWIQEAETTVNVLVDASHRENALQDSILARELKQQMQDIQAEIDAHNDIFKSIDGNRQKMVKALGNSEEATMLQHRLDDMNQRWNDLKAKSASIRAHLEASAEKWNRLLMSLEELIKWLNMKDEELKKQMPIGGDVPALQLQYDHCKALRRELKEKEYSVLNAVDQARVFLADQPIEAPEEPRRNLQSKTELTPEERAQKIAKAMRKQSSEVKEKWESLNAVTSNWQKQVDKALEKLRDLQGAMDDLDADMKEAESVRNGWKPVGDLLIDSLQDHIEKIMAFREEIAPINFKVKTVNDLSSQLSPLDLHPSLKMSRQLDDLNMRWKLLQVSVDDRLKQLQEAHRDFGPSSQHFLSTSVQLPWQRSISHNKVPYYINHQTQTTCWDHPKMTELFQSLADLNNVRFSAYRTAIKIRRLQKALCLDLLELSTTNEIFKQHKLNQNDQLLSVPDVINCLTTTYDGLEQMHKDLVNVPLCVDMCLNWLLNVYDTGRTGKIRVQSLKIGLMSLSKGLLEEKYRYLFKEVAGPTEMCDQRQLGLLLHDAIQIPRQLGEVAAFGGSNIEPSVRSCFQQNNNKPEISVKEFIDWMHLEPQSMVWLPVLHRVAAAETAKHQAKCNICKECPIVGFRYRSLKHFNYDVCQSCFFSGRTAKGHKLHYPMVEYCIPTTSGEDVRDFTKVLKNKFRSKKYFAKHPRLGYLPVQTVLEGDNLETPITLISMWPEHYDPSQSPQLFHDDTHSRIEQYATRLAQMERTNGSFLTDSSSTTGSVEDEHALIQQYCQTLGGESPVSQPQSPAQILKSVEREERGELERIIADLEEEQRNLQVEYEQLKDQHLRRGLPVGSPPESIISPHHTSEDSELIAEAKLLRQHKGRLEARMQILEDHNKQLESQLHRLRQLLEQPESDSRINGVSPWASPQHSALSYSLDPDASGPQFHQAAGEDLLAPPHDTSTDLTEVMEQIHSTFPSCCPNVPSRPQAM
UniProt P50552, sequence (P50552 whole entry, looked up): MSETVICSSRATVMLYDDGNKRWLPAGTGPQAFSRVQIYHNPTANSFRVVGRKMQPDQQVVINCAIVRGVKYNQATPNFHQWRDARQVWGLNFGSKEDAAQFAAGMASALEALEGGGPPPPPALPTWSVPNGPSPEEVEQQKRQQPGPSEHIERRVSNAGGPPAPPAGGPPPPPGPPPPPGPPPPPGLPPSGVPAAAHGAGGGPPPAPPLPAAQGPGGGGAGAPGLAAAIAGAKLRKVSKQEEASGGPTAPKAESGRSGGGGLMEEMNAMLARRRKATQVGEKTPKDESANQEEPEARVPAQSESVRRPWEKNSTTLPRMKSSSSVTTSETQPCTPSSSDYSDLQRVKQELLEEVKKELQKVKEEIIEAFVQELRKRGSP
UniProt Q9UBK9, sequence (Q9UBK9 whole entry, looked up): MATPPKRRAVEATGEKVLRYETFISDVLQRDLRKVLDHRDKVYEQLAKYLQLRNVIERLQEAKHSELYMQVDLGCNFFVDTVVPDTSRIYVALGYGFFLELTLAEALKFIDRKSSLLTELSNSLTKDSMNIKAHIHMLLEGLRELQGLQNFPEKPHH

| Target | log2 fold change [1] | log2 fold change [2] | log2 fold change [3] | log2 fold change [4] | log2 fold change [5] | log2 fold change [6] | log2 fold change [7] | log2 fold change [8] | log2 fold change [9] | log2 fold change [10] | log2 fold change [11] | log2 fold change [12] | log2 fold change [13] | log2 fold change [14] | log2 fold change [15] | log2 fold change [16] | log2 fold change [17] | log2 fold change [18] | log2 fold change [19] | log2 fold change [20] |
| --- | --- | --- | --- | --- | --- | --- | --- | --- | --- | --- | --- | --- | --- | --- | --- | --- | --- | --- | --- | --- |
| WSB1 (UniProt Q9Y6I7) | 0.12 | -0.137 | -1.11 (active) | -0.674 | -0.194 | 0.012 |  |  |  |  |  |  |  |  |  |  |  |  |  |  |
| ZNF281 (UniProt Q9Y2X9) |  | 0.029 |  |  | -0.041 | 0.031 | 0.003 | 0.02 | 0.151 | -0.028 | 0.02 |  |  |  |  |  |  |  |  |  |
| VPS72 (UniProt Q15906) | -0.099 | 0.001 | 0.031 | 0.136 | -0.054 | 0.073 | 0.005 | -0.023 | 0.005 | 0.05 | -0.036 | 0.025 | 0.059 | 0.029 | 0.032 | 0.05 | 0.088 | -0.03 |  |  |
| ULK3 isoform 4 (UniProt Q6PHR2) | 0.113 | 0.065 | -0.08 | 0.354 | 0.035 | -0.181 | -0.088 | -0.15 | -0.11 | 0.296 | -0.157 | 0.059 | 0.059 |  |  |  |  | 0.133 | -0.008 | 0.041 |
| ZSCAN26 (UniProt Q16670) |  |  |  |  |  |  | -0.025 | 0.102 | 0.169 | -0.093 |  |  |  |  |  |  |  |  |  |  |
| ZNF652 (UniProt Q9Y2D9) |  |  |  |  |  |  | -0.007 | 0 | 0 | -0.036 |  |  |  |  |  |  |  |  |  |  |
| UXT isoform 2 (UniProt Q9UBK9) | -0.018 | -0.006 | 0.084 | 0.065 | 0.079 | -0.05 | 0.003 | 0.012 | -0.03 | -0.04 | -0.036 | -0.018 | -0.053 | 0.012 | -0.019 | 0.019 | -0.015 | -0.026 | -0.073 | 0.089 |
| XPOT (UniProt F5GYW6) |  |  |  |  |  |  |  |  |  |  |  | -0.115 |  |  |  |  |  | -0.192 |  |  |
| UTRN isoform 2 (UniProt P46939) | -0.009 |  | 0.04 | -0.018 |  |  |  |  |  |  | 0.21 |  | -0.077 |  |  |  |  |  | 0.01 | -0.175 |
| WAS (UniProt P42768) | -0.16 | -0.194 | -0.057 | 0.103 | 0.095 | 0.129 |  |  |  |  | 0.025 |  | -0.127 | 0.636 (active) | -0.102 | 0.318 | -0.064 |  | -0.027 | -0.065 |
| USP22 (UniProt Q9UPT9) | 0.004 | -0.006 | -0.148 | 0.019 | 0.022 | 0.028 | -0.072 | -0.029 | -0.065 | 0.004 | -0.012 |  | 0.036 | -0.032 | 0.002 | 0.037 | -0.028 |  | 0.001 | -0.032 |
| ZSCAN21 (UniProt Q9Y5A6) | -0.131 |  | -0.108 | 0.068 |  |  |  |  |  |  |  |  | -0.001 |  |  |  |  |  |  |  |
| VASP (UniProt P50552) | -0.017 | 0.047 | 0.005 | 0.009 | -0.061 | -0.001 | 0.007 | -0.004 | 0.012 | -0.012 | 0.013 | -0.006 | 0.019 | -0.025 | -0.002 | -0.014 | 0.008 | -0.006 | 0.004 | 0.136 |
| UNC13A (UniProt Q9UPW8) | -1.52 |  | 0.331 | 0.481 |  |  |  |  |  |  | -0.048 |  |  | 0.114 | 0.046 | 0.165 | 0.064 |  |  |  |
